Test results from PubChem BioAssay.
Active and inactive are the calls of the source. No stated cut-off is given here; in the data, active means inhibition above about 33%; inactive means the rest.

Test: VP16 transactivation reporter inhibitors, counter-screen for LRH-1 inverse agonist project, cell-based, luminescence, high throughput (AID 651615)
Details: Gal4-VP16 luciferase reporter cells, at 3.6 µM, stronger effect = higher value

| Compound | inhibition |
| --- | --- |
| O=C(N/N=C/c1ccc(Sc2ccccn2)o1)c1cccc([N+](=O)[O-])c1 | 10.4% (inactive) |
| CCOc1ccc(NC(=O)CSc2nc3cccnc3n2CCOC)cc1 | -10.9% (inactive) |
| COC(=O)c1ccc(NC(=O)CSc2nc3ncccc3[nH]2)cc1 | -13.4% (inactive) |
| COc1ccccc1-n1c(SCC(=O)Nc2ccc(Cl)cc2)nc(O)c(Cc2ccccc2)c1=O | 0.94% (inactive) |
| CC1(C)CC(=O)C=C(c2ccc3c(c2)OCO3)C1 | 2.47% (inactive) |
| CC1(C)Cc2c(sc3nc(SCC(=O)NCc4ccco4)n(-c4ccccc4)c(=O)c23)CS1 | 4.77% (inactive) |
| CN(C)c1ccc(C(=O)OCC(=O)Nc2ccc(N3CCOCC3)cc2)cc1 | -6.21% (inactive) |
| O=C(CSc1nc2ccc(F)cc2c(=O)n1-c1ccccc1)Nc1ccc2c(c1)CCC2 | -3.99% (inactive) |
| COc1cccc(NC(=O)c2oc3ccccc3c2NC(=O)C2CC2)c1 | -8.83% (inactive) |
| O=C(COC(=O)c1ccc(=O)n(Cc2ccccc2)n1)Nc1ccc2c(c1)OCCO2 | -13.9% (inactive) |
| O=C(COc1ccc2c3c(c(=O)oc2c1)CCCC3)NCCCN1CCOCC1 | -6.23% (inactive) |
| COc1ccc(-c2cc3ccccc3oc2=O)cc1NC(=O)c1ccc([N+](=O)[O-])o1 | -68.2% (inactive) |
| CC(=O)Nc1ccc(N=c2cc([N+](=O)[O-])cc(Cl)n2O)cc1 | -3.98% (inactive) |
| COCC(=O)NC1CCN(CC(=O)Nc2ccc(OC)cc2[N+](=O)[O-])CC1 | -2.25% (inactive) |
| O=[N+]([O-])c1ccc(N2CCN(Cc3ccccc3)CC2)c2c1no[n+]2[O-] | 25.3% (inactive) |
| Cn1nnnc1Sc1ncnc2scc(-c3ccc(-c4ccccc4)cc3)c12 | -20.2% (inactive) |
| CN1CCN(C2=C(Cl)C(=O)N(c3ccc(Cl)c(Cl)c3)C2=O)CC1 | -5.07% (inactive) |
| O=C(Nc1ccc(Cc2ccncc2)cc1)c1ccc([N+](=O)[O-])o1 | -16.8% (inactive) |
| Nc1cccc(OCCCCCOc2cccc(N)c2)c1 | -5% (inactive) |
| COc1ccc2nc(N3CCN(C(=O)c4ccc([N+](=O)[O-])o4)CC3)sc2c1 | -44.3% (inactive) |

| Compound | inhibition |
| --- | --- |
| CCS(=O)(=O)Nc1cccc(-c2ccc3nnc(-c4cccnc4)n3n2)c1 | -31.6% (inactive) |
| COc1cc2c(cc1OC)CN(C(=O)c1ccc([N+](=O)[O-])o1)CC2 | 7.13% (inactive) |
| CC(O)(c1ccc(F)c(F)c1)c1nc(-c2ccc(S(C)(=O)=O)cc2)cs1 (stereo not given) | -2.47% (inactive) |
| CC(=O)Nc1ccc2nc(NC(=O)c3ccc([N+](=O)[O-])o3)sc2c1 | -32.4% (inactive) |
| COc1ccc(OC)c(CCNC(=O)Cn2nc(C)c3c(C)n(-c4ccc(C)cc4)nc3c2=O)c1 | 52% (active) |
| COc1cc(C(=O)Nc2sc3c(c2C#N)CCN(C(C)=O)C3)cc(OC)c1OC | -16.2% (inactive) |
| Cc1ccccc1Oc1nc2c(C)cccn2c(=O)c1/C=C(\C#N)C(=O)NC1CCS(=O)(=O)C1 (stereo not given) | 18.6% (inactive) |
| O=C(c1ccc([N+](=O)[O-])s1)N1CCN(c2ncccn2)CC1 | 4.85% (inactive) |
| Cc1cc(N2CCN(C(=O)c3ccco3)CC2)n2nc(-c3cccc(F)c3)cc2n1 | -10.7% (inactive) |
| COCCn1c(SCC(=O)Nc2ccc(NC(C)=O)cc2)nc2ccccc2c1=O | 2.35% (inactive) |
| Cc1ccc(C)c(NC(=O)CSc2nnc(CCNC(=O)OC(C)(C)C)o2)c1 | -2.78% (inactive) |
| CC(=O)N1CCc2c(sc(NC(=O)c3ccc([N+](=O)[O-])o3)c2C#N)C1 | -119% (inactive) |
| CCOC(=O)c1ccc(N2CCN(C(=O)c3ccccc3)CC2)c(NC(=O)c2ccco2)c1 | -26.2% (inactive) |
| CCN(Cc1ccccc1)c1ccc(/C=N/N2CCOCC2)cc1 | -9.02% (inactive) |
| CC(C)[C@H](NC(=O)OCc1ccccc1)C(=O)OCC(=O)Nc1ccc(N2CCOCC2)cc1 | -0.29% (inactive) |
| CCOC(=O)c1c(C)[nH]c(C(=O)COC(=O)/C=C/c2ccc3c(c2)OCO3)c1C | 7.82% (inactive) |
| Cc1ccnc2nc(C(=O)OCC(=O)Nc3ccc([N+](=O)[O-])cc3Br)nn12 | -0.95% (inactive) |
| C=CCn1c(CCNC(=O)c2cccs2)nnc1SCC(=O)Nc1cccc(Cl)c1C | 2.77% (inactive) |
| CCOc1ccc(NC(=O)CSc2nc3ccccc3c(=O)n2CCCC(=O)NCC2CCCO2)cc1 (stereo not given) | -6.22% (inactive) |
| O=C(NCc1ccc2c(c1)OCO2)c1cc([N+](=O)[O-])ccc1N1CCCCC1 | 30.3% (inactive) |
